Compound activity: PubChem, several laboratories
Rows were chosen to be rich in hits. Some 4.6% of all compounds tested hit in one or more screens of this group.
SKKanGAS inh: inhibitors of SKKanGAS S. pyogenes growth in kanamycin (SK-promoter or general growth effect) | inhibition, % at 7.5 µM | BacTiter-Glo, 6 h | AID 1662 | hit rate 1.3% among 300,000;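 active = mean replicate score, as percent of positive control median, at least 50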;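 also: strain carries kanamycin resistance gene driven by streptokinase promoter and grows in 40 µg/ml kanamycin; loss of luminescence reflects streptokinase promoter inhibition or plain growth inhibition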
tim23-1 inh: growth inhibitors of tim23-1 mutant yeast; hit rate 1.3% among 330,000; S. cerevisiae tim23-1 growth, BacTiter-Glo luminescence, 24 h; inhibition, % at 20 µM;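 active = growth inhibition of the mutant yeast at or above 50%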;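 also: temperature-sensitive mutant grown at 25 °C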
tim10-1 inh: growth inhibitors of tim10-1 mutant yeast | S. cerevisiae tim10-1 ts strain growth, BacTiter-Glo, 24 h | inhibition, % at 20 µM | hit rate 2.2% among 330,000 | AID 463190;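 active = inhibition of at least 40%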;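 also: mutant grown at 25 °C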
PfHsp90 yeast 2: growth inhibition of yeast expressing Plasmodium Hsp90; hit rate 0.32% among 310,000; inhibition, % at 9.4 µM; S. cerevisiae expressing PfHsp90, BacTiter-Glo ATP, 48 h; yeast lacking PDR1 and PDR3 efflux regulators;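 active = every replicate shows inhibition above about 80%, whatever the replicate mean, limit read from the data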
NLRP3 yeast inh: blocks the NALP3 inflammasome reconstituted in yeast; Yeast reconstituted NLRP3/ASC/caspase-1, beta-gal luminescence, 24 h; inhibition, % at 10 µM; hit rate 0.39% among 330,000; AID 2825;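 active = inhibition of 50% or more; inactive = inhibition below 50%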
TIM10 inh: TIM10 yeast growth inhibition; S. cerevisiae TIM10 strain growth, BacTiter-Glo luminescence, 24 h; inhibition, % at 10 µM; hit rate 1.4% among 330,000; AID 463195;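 active = inhibition of 40% or more at the single tested concentration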;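 also: wild-type TIM10 isogenic control strain grown at permissive 25 °C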
tim10-1 confirm: confirmation of tim10-1 mutant yeast growth inhibitors; shares compounds with tim10-1 inh; S. cerevisiae tim10-1 ts strain growth, BacTiter-Glo, 24 h; inhibition, % at 20 µM; hit rate 56% among 7,400; AID 463213;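 active = inhibition of yeast growth at or above a set limit in either of two repeat tests at 20 µM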;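 also: tim10-1 mutant grown at permissive 25 °C to find synthetic lethal compounds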
TIM10 conf: confirmation of TIM10 yeast growth inhibitors. shares compounds with TIM10 inh. S. cerevisiae tim10 strain growth, BacTiter-Glo luminescence, 24 h. inhibition, % at 10 µM. hit rate 63% among 4,600;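 active = inhibition of yeast growth at or above a set limit in either of two replicates at 10 µM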; also: this counterscreen used the strain with wild-type TIM10
Of the large screens only hits and unclear results are named; the others gave an inactive call (follow-up assays come after a bar, where shown).

CCOc1ccc(NC(=O)Cn2sc3nc(C)cc(C)c3c2=O)cc1	tim10-1 inh 83, TIM10 inh 46 | tim10-1 confirm 90 | TIM10 conf 88
CN(C)CCCN(C(=O)c1ccc(Br)s1)c1nc2cc3c(cc2s1)OCCO3	tim10-1 inh 64, TIM10 inh 56 (no result: PfHsp90 yeast 2) | tim10-1 confirm 60 | TIM10 conf 47
CC(C)Cn1c(-c2csc3c2CCCC3)n[nH]c1=S	tim10-1 inh 48.4, TIM10 inh 44.2 (no result: SKKanGAS inh) | tim10-1 confirm inactive | TIM10 conf 39.8
COc1cc(/C=C2\SC(=S)N(Nc3ncc(C(F)(F)F)cc3Cl)C2=O)ccc1O	tim10-1 inh 48, PfHsp90 yeast 2 106, TIM10 inh 51 | tim10-1 confirm inactive | TIM10 conf 42
COc1ccc(-c2nn3c(-c4ccccc4)nnc3s2)cc1	none
CCNC(=S)N/N=C(\C)c1ccc2ccccc2c1OC(F)F	tim10-1 inh 47.2, TIM10 inh 55.8 | tim10-1 confirm inactive | TIM10 conf 41.3
N/C(Cc1cccc2ccccc12)=N\OC(=O)c1ccc2c(c1)OCO2	tim10-1 inh 47.9, TIM10 inh 60.4 | tim10-1 confirm 39.3 | TIM10 conf 32.1
O=C(COc1cc(F)ccc1[N+](=O)[O-])Nc1cc(S(=O)(=O)N2CCCC2)ccc1Cl	none (no result: SKKanGAS inh)
COc1ccc2nc3oc(C(=O)N4CCC(C(N)=O)CC4)cc3cc2c1	none
Cc1ccc(NC(=O)c2cc(S(=O)(=O)NCCC3=CCCCC3)ccc2F)cc1	tim10-1 inh 50, TIM10 inh 54 | tim10-1 confirm 41 | TIM10 conf inactive
OC[C@@H]1[C@@H](c2ccccc2)C(c2ccccc2)=NN1c1ccccc1	none (no result: SKKanGAS inh, NLRP3 yeast inh)
Cc1ccc(CN(C)c2ccc(S(=O)(=O)N3CCCC3)cn2)cc1	none (no result: SKKanGAS inh)
Nc1cc(OC(=O)c2cccs2)nn1S(=O)(=O)c1ccc(F)cc1	tim10-1 inh 41, TIM10 inh 53 | tim10-1 confirm 31 | TIM10 conf inactive
CCO/C=N/Nc1nc(C(F)(F)F)nc2c1cnn2Cc1ccccc1	tim10-1 inh 59.2, TIM10 inh 56.0 | tim10-1 confirm 56.5 | TIM10 conf 58.0
CCOc1ccc(CCNC(=O)c2ccc3ccccc3n2)cc1OCC	none
COc1ccc(S(=O)(=O)N/N=C(/C)c2ccco2)cc1	none
COc1ccc2cc3c(N)nn(C(=O)Cc4ccccc4OC)c3nc2c1	none
COc1ccc(NC(=O)c2ccc(COc3ccccc3Br)o2)c(OC)c1	none (no result: PfHsp90 yeast 2)
CC(C)n1nnnc1SCC(=O)c1ccc2c(c1)OCCO2	none
O=C(Nc1ccc(Br)cc1)c1cccn1-c1ncc(C(F)(F)F)cc1Cl	tim10-1 inh 47, TIM10 inh 52 (no result: PfHsp90 yeast 2) | tim10-1 confirm 43 | TIM10 conf 43
Cc1cc2c(=O)n(Cc3ccco3)c(SCC(=O)c3ccc(Cl)s3)nc2s1	none (no result: PfHsp90 yeast 2)
COc1ccc(OCC(=O)O/N=C(\N)Cc2ccc(Cl)cc2Cl)cc1	tim10-1 inh 63.5, TIM10 inh 49.6 | tim10-1 confirm 62.6 | TIM10 conf 45.9
Cc1onc(-c2c(F)cccc2Cl)c1C(=O)O/N=C(\N)c1ccc([N+](=O)[O-])o1	none
COc1cccc2oc(-c3ccco3)cc(=O)c12	tim10-1 inh 45, TIM10 inh 47 | tim10-1 confirm inactive | TIM10 conf 40
O=C(COc1ccc(Br)cc1)NCCCN1CCCC1=O	none (no result: SKKanGAS inh)
Cc1ccc(C)c(S(=O)(=O)N(C(=O)c2ccncc2)c2ccc(OC(=O)c3ccncc3)cc2)c1	none
CSCc1c(C(=O)NC2CCCc3ccccc32)oc2ccccc12 (configuration not stated)	tim10-1 inh 50.1, TIM10 inh 40.9 | tim10-1 confirm 33.1 | TIM10 conf inactive
C/C(=N\NC(=S)NCc1ccccc1)c1ccccc1	tim10-1 inh 47.0, TIM10 inh 44.5 | tim10-1 confirm 43.9 | TIM10 conf 40.0
CC(=O)/C(=N\Nc1ccccc1)Sc1nnc(-c2ccccc2)n1-c1ccccc1	tim10-1 inh 44, TIM10 inh 46 | tim10-1 confirm inactive | TIM10 conf inactive
Cc1ccc(S(=O)(=O)N2CCN(C(=O)c3cc4c(s3)CCCC4)CC2)c(C)c1	none (no result: SKKanGAS inh)
O=C(NCCN1CCN(c2ccccc2)CC1)C1CCN(S(=O)(=O)c2cccc3nsnc23)CC1	none
CC1CCCN(c2nc(NCc3ccco3)nc(N)c2[N+](=O)[O-])C1 (configuration not stated)	none
Cc1[nH]c2ccc(C(=O)NCCN3CCOCC3)cc2c1C	none
O=C1c2cccc3cccc(c23)C(=O)N1CCc1ccccc1	none
c1ccc2c(c1)OCC(c1nnc3sc(-c4ccc5c(c4)OCO5)nn13)O2 (configuration not stated)	tim10-1 inh 42, TIM10 inh 48 | tim10-1 confirm inactive | TIM10 conf inactive
COc1ccc(C(=O)O/N=C(\N)Cc2ccc([N+](=O)[O-])cc2)c(OC)c1	tim10-1 inh 75, TIM10 inh 51 | tim10-1 confirm 84 | TIM10 conf 57
COc1cc2cc(Oc3ccc4ccc(=O)oc4c3)c(=O)oc2cc1OC(C)=O	none
CCc1cccc(CC)c1NC(=S)NCCc1c(C)[nH]c2ccc(C)cc12	tim10-1 inh 45, TIM10 inh 46 | tim10-1 confirm 42 | TIM10 conf 46
O=C(O)CCCNC(=O)c1ccccn1	none
COc1ccc(-c2cc3ccccc3oc2=O)cc1NC(=O)c1ccc(Br)o1	none
COc1cc2c(cc1OC)C(c1ccc(-c3ccccc3Cl)o1)=NCC2	tim10-1 inh 46, TIM10 inh 46 (no result: PfHsp90 yeast 2) | tim10-1 confirm 40 | TIM10 conf 47
COc1cc2c(cc1OC)C(c1ccc(-c3cc(Cl)ccc3Cl)o1)=NCC2	tim10-1 inh 46, TIM10 inh 45 | tim10-1 confirm 43 | TIM10 conf 46
CN(C)CCCN(C(=O)c1cc(Cl)sc1Cl)c1nc2cc3c(cc2s1)OCO3	tim10-1 inh 63, TIM10 inh 46 | tim10-1 confirm 55 | TIM10 conf 34
CCC1CCC(C(=O)NC(C(=O)NCCCN2CCCCC2C)C(C)C)CC1 (configuration not stated)	none
COc1ccc2nc3oc(C(=O)N4CCN(c5cccc(Cl)c5)CC4)cc3cc2c1	tim10-1 inh 60.5, TIM10 inh 63.3 | tim10-1 confirm inactive | TIM10 conf inactive
N#Cc1ccccc1OCC(=O)N(C1CCCCC1)C1CCS(=O)(=O)C1 (configuration not stated)	none
CCNC(=S)N/N=C(\C)c1ccc2ccccc2c1	tim10-1 inh 42.0, TIM10 inh 53.5 (no result: PfHsp90 yeast 2) | tim10-1 confirm 31.0 | TIM10 conf 38.1
